Source: publication PMC7862700, “An all-to-all approach to the identification of sequence-specific readers for epigenetic DNA modifications on cytosine”

Experiments:
Test in all cases: DAPPL (digital affinity profiling via proximity ligation, sequencing); 10 mM Tris-HCl pH 7.5, 50 mM NaCl, 1 mM DTT, 4% glycerol, room temperature, 30 min; GST-TFs on glutathione beads, 16-mer random dsDNA library, 0.1% formaldehyde crosslink after washing; high values mean tight binding
Conditions in all cases: protein: recombinant; tags: N-terminal GST; dsDNA, one strand shown
FEV = target: T1, FEV (Homo sapiens, UniProt Q99581 1-238)
T1 sequence: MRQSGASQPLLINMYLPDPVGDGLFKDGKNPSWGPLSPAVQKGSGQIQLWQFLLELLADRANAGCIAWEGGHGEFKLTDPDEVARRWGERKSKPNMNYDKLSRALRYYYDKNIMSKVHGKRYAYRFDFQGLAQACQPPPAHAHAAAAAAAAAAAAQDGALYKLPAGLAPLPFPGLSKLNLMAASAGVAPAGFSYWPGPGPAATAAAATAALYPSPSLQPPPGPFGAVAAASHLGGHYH
In short: (§1)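 GST fusions of human transcription factors were expressed in yeast and captured with glutathione beads. Once given DNA barcodes and pooled alongside a tag-only sample, they were incubated for 30 min at room temperature with 200 nmole of a random double-stranded 16-mer DNA library in Tris/NaCl/DTT/glycerol buffer, then washed, crosslinked (0.1% formaldehyde), proximity-ligated, PCR-amplified and sequenced on an Illumina NextSeq500. The binding signal of each hexamer is its read frequency for a factor divided by its frequency for the tag-only sample.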

ETV5 = ETV5 (Homo sapiens, UniProt P41161 1-510)
ETV5, sequence (P41161 whole entry): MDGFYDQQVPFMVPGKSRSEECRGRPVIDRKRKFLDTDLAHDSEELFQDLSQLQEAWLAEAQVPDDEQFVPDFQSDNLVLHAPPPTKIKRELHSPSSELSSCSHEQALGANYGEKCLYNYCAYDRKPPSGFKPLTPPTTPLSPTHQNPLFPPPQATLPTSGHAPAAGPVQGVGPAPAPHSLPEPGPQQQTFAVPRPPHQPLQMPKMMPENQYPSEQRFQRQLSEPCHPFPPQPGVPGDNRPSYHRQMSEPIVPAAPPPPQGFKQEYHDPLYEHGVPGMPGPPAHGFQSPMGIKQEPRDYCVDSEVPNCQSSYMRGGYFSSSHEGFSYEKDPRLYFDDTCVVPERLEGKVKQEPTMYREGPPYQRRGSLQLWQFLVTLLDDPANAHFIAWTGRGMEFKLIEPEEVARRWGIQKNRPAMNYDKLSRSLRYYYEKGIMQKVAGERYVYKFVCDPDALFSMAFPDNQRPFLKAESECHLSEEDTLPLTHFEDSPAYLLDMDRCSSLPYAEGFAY
In short: as §1

SPIC = target: T2, SPIC (Homo sapiens, UniProt Q8N5J4 1-248)
T2 sequence: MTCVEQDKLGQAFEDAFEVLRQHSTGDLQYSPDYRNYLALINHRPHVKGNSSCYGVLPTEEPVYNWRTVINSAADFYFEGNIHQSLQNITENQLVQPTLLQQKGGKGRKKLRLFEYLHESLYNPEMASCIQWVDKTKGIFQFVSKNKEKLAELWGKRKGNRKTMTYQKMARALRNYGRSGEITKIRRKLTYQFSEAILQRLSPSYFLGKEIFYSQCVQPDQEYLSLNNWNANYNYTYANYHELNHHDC
In short: as §1

ELF4 = ELF4 (Homo sapiens, UniProt Q99607 1-663)
ELF4, sequence (Q99607 whole entry): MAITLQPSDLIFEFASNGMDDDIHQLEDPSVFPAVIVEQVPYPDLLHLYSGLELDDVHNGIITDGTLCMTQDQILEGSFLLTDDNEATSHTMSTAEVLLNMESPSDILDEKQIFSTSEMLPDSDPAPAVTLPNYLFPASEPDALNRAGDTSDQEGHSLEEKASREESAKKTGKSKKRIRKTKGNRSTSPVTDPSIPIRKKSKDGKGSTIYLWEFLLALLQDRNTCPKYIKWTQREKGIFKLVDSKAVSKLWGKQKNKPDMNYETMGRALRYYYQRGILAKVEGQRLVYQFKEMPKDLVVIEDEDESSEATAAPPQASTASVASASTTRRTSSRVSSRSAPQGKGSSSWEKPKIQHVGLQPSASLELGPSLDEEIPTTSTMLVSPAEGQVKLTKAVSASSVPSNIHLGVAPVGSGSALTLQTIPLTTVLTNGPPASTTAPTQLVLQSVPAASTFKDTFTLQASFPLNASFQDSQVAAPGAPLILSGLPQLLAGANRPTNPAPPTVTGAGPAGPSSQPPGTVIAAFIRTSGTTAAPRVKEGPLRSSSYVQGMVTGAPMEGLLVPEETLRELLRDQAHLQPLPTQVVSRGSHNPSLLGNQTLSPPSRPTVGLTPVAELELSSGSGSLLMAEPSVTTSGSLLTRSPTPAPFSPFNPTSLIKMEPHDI
In short: as §1

ELK4 = target: T3, ELK4 (Homo sapiens, UniProt P28324-2 1-405)
T3 sequence: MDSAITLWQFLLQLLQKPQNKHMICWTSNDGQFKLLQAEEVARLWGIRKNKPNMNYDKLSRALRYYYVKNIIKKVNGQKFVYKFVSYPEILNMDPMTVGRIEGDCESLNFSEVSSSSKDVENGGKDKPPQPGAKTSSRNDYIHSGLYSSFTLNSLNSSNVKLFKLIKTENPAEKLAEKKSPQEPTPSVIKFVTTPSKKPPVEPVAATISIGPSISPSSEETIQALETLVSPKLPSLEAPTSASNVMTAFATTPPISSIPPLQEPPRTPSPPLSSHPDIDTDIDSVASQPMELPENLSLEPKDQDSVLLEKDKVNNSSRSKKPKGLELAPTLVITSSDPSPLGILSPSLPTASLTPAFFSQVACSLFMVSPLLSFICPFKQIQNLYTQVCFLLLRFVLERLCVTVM
In short: as §1

ETV2 = target: T4, ETV2 (Homo sapiens, UniProt O00321 1-342)
T4 sequence: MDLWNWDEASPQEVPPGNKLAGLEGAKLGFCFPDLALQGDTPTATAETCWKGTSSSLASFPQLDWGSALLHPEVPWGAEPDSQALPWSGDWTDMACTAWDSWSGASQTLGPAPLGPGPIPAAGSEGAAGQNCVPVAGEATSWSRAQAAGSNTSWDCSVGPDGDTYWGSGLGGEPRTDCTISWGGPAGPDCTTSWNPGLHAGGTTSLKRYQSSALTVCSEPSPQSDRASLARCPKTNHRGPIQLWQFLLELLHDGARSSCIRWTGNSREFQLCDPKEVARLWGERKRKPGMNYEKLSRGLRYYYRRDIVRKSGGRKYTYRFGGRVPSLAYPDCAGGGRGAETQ
In short: as §1

ELF3 = target: T5, ELF3 (Homo sapiens, UniProt P78545 1-371)
T5 sequence: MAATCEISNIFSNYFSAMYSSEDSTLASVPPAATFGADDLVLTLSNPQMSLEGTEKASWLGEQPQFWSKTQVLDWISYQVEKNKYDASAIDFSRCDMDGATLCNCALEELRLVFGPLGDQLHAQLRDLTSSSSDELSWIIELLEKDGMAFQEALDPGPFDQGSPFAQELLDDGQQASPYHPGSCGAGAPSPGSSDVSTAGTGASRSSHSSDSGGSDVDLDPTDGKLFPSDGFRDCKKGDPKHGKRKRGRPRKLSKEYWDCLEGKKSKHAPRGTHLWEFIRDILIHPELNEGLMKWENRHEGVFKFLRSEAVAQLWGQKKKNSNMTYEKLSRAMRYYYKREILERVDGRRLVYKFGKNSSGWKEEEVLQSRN
In short: as §1

ETV1 = ETV1 (Homo sapiens, UniProt P50549 1-477)
ETV1, sequence (P50549 whole entry): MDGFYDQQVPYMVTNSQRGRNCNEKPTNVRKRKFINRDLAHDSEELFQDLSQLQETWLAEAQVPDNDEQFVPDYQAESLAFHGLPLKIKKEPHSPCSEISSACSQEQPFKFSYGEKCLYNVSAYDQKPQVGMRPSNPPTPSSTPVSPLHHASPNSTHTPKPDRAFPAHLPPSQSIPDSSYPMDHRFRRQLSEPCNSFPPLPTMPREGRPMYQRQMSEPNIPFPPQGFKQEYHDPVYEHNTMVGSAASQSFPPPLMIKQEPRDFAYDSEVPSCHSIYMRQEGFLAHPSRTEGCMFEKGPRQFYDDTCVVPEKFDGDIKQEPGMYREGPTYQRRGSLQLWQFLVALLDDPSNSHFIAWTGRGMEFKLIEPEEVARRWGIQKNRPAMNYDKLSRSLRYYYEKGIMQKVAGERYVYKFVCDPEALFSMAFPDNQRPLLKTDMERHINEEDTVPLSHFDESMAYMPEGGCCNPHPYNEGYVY
In short: as §1

ERF = target: T6, ERF (Homo sapiens, UniProt P50548 1-548)
T6 sequence: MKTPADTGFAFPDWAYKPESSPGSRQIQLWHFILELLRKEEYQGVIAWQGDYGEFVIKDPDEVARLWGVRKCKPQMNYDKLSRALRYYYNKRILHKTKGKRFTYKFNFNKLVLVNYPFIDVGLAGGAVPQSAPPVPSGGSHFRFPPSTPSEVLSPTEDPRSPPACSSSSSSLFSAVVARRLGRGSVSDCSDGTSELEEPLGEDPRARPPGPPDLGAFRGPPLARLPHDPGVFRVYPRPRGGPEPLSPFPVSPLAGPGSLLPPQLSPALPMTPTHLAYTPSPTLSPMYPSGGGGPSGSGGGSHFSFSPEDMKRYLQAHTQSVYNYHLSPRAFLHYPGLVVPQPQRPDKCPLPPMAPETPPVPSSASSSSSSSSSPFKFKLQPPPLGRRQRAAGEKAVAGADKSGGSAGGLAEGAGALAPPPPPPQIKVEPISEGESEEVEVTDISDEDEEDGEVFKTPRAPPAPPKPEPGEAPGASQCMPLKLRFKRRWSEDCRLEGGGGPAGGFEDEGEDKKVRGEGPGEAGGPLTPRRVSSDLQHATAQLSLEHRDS
In short: as §1

ETV3L = target: T7, ETV3L (Homo sapiens, UniProt Q6ZN32 1-361)
T7 sequence: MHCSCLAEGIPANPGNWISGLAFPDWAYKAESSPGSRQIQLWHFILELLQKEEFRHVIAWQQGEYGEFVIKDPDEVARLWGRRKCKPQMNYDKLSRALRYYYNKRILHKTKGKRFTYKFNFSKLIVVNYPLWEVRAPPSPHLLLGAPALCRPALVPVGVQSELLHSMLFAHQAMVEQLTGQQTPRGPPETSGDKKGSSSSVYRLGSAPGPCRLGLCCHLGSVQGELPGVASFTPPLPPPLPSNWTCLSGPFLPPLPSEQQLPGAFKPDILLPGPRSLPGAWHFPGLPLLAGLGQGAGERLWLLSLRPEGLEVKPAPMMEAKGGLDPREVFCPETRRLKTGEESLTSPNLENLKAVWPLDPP
In short: as §1

ETS2 = target: T8, ETS2 (Homo sapiens, UniProt P15036 1-469)
T8 sequence: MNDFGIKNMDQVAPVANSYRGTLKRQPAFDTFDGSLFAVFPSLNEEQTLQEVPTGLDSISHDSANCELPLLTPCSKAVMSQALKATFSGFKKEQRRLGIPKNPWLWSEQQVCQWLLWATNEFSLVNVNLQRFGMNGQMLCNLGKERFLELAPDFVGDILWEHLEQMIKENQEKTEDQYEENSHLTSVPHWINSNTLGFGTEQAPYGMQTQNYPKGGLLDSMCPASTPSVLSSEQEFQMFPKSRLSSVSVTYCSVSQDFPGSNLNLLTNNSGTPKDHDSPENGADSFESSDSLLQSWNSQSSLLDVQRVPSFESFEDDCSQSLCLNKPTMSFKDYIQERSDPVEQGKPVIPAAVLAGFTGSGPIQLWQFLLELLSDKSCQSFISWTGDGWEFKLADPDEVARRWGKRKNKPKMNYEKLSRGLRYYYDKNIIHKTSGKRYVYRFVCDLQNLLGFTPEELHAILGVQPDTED
In short: as §1

SPDEF = target: T9, SPDEF (Homo sapiens, UniProt O95238 1-335)
T9 sequence: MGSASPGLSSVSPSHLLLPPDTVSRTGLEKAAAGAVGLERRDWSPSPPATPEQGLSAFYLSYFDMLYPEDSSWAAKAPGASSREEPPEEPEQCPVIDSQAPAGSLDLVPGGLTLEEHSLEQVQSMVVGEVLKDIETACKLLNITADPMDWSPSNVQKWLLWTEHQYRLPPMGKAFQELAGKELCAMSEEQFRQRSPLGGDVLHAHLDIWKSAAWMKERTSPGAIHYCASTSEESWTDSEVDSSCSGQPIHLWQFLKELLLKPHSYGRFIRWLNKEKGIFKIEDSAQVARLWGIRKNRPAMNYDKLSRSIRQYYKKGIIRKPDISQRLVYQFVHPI
In short: as §1

ETV7 = target: T10, ETV7 (Homo sapiens, UniProt Q9Y603 1-341)
T10 sequence: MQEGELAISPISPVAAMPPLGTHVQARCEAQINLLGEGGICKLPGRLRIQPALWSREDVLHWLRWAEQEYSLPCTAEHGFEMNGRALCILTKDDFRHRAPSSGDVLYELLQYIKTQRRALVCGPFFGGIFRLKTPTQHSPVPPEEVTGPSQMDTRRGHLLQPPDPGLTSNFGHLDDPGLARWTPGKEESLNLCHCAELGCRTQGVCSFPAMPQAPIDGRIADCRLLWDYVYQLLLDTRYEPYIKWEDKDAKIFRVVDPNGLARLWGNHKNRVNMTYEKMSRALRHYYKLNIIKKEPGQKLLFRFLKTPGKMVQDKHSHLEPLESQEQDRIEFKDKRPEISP
In short: as §1

ELF5 = target: T11, ELF5 (Homo sapiens, UniProt Q9UKW6-2 1-255)
T11 sequence: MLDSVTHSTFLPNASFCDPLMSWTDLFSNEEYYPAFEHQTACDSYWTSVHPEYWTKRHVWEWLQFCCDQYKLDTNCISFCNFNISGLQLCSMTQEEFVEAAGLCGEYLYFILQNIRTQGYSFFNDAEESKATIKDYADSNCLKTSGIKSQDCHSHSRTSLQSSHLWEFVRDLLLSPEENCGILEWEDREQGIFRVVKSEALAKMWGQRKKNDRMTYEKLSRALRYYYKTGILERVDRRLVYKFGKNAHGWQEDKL
In short: as §1

ETV3 = target: T12, ETV3 (Homo sapiens, UniProt P41162-2 1-143)
T12 sequence: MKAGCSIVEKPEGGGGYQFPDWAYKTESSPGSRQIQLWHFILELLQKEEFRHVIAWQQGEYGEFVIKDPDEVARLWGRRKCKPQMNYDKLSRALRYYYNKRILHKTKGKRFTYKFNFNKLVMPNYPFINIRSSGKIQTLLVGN
In short: as §1

ETV6 = ETV6 (Homo sapiens, UniProt P41212 1-452)
ETV6, sequence (P41212 whole entry): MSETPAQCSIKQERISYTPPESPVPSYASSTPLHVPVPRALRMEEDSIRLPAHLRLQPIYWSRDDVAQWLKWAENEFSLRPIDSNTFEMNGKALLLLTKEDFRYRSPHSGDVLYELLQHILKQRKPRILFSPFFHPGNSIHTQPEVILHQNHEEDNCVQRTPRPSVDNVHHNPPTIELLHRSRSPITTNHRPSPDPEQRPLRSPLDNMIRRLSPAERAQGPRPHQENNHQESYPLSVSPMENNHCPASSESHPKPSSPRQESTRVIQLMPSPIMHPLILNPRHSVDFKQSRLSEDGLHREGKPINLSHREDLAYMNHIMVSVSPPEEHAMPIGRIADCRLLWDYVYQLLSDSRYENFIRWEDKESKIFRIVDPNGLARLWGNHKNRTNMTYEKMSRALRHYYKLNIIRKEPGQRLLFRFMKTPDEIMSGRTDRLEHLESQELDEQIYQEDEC
In short: as §1

Row | Sequence | binding signal (FEV) | binding signal (ETV5) | binding signal (SPIC) | binding signal (ELF4) | binding signal (ELK4) | binding signal (ETV2) | binding signal (ELF3) | binding signal (ETV1) | binding signal (ERF) | binding signal (ETV3L) | binding signal (ETS2) | binding signal (SPDEF) | binding signal (ETV7) | binding signal (ELF5) | binding signal (ETV3) | binding signal (ETV6)
1 | CCGTCA | 1.19 fold enrichment (6-mer frequency, TF over GST control) | 1.23 fold enrichment (6-mer frequency, TF over GST control) | 1.13 fold enrichment (6-mer frequency, TF over GST control) | 1.26 fold enrichment (6-mer frequency, TF over GST control) | 1.31 fold enrichment (6-mer frequency, TF over GST control) | 1.24 fold enrichment (6-mer frequency, TF over GST control) | 1.35 fold enrichment (6-mer frequency, TF over GST control) | 1.22 fold enrichment (6-mer frequency, TF over GST control) | 1.08 fold enrichment (6-mer frequency, TF over GST control) | 1.28 fold enrichment (6-mer frequency, TF over GST control) | 1.28 fold enrichment (6-mer frequency, TF over GST control) | 1.38 fold enrichment (6-mer frequency, TF over GST control) | 1.26 fold enrichment (6-mer frequency, TF over GST control) | 1.22 fold enrichment (6-mer frequency, TF over GST control) | 1.19 fold enrichment (6-mer frequency, TF over GST control) | 1.25 fold enrichment (6-mer frequency, TF over GST control)
2 | CCCAAC | 1.17 fold enrichment (6-mer frequency, TF over GST control) | 1.11 fold enrichment (6-mer frequency, TF over GST control) | 1.17 fold enrichment (6-mer frequency, TF over GST control) | 1.22 fold enrichment (6-mer frequency, TF over GST control) | 1.18 fold enrichment (6-mer frequency, TF over GST control) | 1.03 fold enrichment (6-mer frequency, TF over GST control) | 1.17 fold enrichment (6-mer frequency, TF over GST control) | 1.13 fold enrichment (6-mer frequency, TF over GST control) | 1.24 fold enrichment (6-mer frequency, TF over GST control) | 1.13 fold enrichment (6-mer frequency, TF over GST control) | 1.13 fold enrichment (6-mer frequency, TF over GST control) | 1.19 fold enrichment (6-mer frequency, TF over GST control) | 1.06 fold enrichment (6-mer frequency, TF over GST control) | 1.12 fold enrichment (6-mer frequency, TF over GST control) | 1.05 fold enrichment (6-mer frequency, TF over GST control) | 1.17 fold enrichment (6-mer frequency, TF over GST control)
3 | TGCCAT | 1.07 fold enrichment (6-mer frequency, TF over GST control) | 1.03 fold enrichment (6-mer frequency, TF over GST control) | 1.12 fold enrichment (6-mer frequency, TF over GST control) | 1.1 fold enrichment (6-mer frequency, TF over GST control) | 1.11 fold enrichment (6-mer frequency, TF over GST control) | 1.14 fold enrichment (6-mer frequency, TF over GST control) | 1.08 fold enrichment (6-mer frequency, TF over GST control) | 1.17 fold enrichment (6-mer frequency, TF over GST control) | 1.17 fold enrichment (6-mer frequency, TF over GST control) | 1.09 fold enrichment (6-mer frequency, TF over GST control) | 1.05 fold enrichment (6-mer frequency, TF over GST control) | 1.19 fold enrichment (6-mer frequency, TF over GST control) | 1.09 fold enrichment (6-mer frequency, TF over GST control) | 1.08 fold enrichment (6-mer frequency, TF over GST control) | 1.2 fold enrichment (6-mer frequency, TF over GST control) | 1.1 fold enrichment (6-mer frequency, TF over GST control)
